Bioassay records (PubChem BioAssay)
Hits are enriched below; roughly 11% of the tested compounds scored in any of these assays.
BAZ2B inh: blocks human BAZ2B. Q9UIF8. AlphaScreen BAZ2B-H3K14Ac peptide displacement. Potency, µM (doses to about 114 µM), for inactives: at the top dose activity change, negative = inhibition, most hits filed as inhibitors. 360,000 compounds, 4.4% hits; note: potency is the fitted concentration of half-maximal effect; % is set by controls: 0 for no effect and ±100 for the full control effect; nearly all actives have a fitted effect of over 60% in size
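AlphaScreen displacement: compounds (up to 110uM) incubated 30 min at room temperature with a preformed 50 nM BAZ2B/50 nM biotinylated H3K14Ac peptide complex in PBS pH 7.4 with Tween-20. Donor and acceptor beads at 10 ug/mL final added, 20 min light-protected before reading.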
PI5P4Ka inh: blocks human PI5P4K alpha kinase activity; PI5P4Kalpha enzyme, ADP-Glo luminescence, 60 min; stronger effect = lower value; max response, %; 330,000 compounds, 1.2% hits; AID 652105; active = max response of -50% or lower; inconclusive = between -30% and -50%; inactive = -30% or higher; note: value at the top dose of about 77 µM; % is set by controls: 0 for no effect and ±100 for the full control effect
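ADP-Glo luminescence end-point after a 60 min room-temperature kinase reaction. PI5P4Kalpha and substrate in HEPES pH 7.4 buffer with EGTA, 0.1% CHAPS and 5% DMSO; ATP at 5 microM final.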
JMJD2A Tudor: blocks the human JMJD2A Tudor domain | O75164 | AlphaScreen JMJD2A-Tudor / H3K4me3 peptide binding | Potency, µM (doses to about 114 µM), for inactives: top-dose activity change, negative = inhibition, actives largely listed as inhibitors | 390,000 compounds, 4.4% hits; note: potency is the fitted concentration of half-maximal effect; % is set by controls: 0 for no effect and ±100 for the full control effect; nearly all actives have a fitted effect of over 50% in size
Target sequence (O75164 whole entry, looked up, the tested form may be a part): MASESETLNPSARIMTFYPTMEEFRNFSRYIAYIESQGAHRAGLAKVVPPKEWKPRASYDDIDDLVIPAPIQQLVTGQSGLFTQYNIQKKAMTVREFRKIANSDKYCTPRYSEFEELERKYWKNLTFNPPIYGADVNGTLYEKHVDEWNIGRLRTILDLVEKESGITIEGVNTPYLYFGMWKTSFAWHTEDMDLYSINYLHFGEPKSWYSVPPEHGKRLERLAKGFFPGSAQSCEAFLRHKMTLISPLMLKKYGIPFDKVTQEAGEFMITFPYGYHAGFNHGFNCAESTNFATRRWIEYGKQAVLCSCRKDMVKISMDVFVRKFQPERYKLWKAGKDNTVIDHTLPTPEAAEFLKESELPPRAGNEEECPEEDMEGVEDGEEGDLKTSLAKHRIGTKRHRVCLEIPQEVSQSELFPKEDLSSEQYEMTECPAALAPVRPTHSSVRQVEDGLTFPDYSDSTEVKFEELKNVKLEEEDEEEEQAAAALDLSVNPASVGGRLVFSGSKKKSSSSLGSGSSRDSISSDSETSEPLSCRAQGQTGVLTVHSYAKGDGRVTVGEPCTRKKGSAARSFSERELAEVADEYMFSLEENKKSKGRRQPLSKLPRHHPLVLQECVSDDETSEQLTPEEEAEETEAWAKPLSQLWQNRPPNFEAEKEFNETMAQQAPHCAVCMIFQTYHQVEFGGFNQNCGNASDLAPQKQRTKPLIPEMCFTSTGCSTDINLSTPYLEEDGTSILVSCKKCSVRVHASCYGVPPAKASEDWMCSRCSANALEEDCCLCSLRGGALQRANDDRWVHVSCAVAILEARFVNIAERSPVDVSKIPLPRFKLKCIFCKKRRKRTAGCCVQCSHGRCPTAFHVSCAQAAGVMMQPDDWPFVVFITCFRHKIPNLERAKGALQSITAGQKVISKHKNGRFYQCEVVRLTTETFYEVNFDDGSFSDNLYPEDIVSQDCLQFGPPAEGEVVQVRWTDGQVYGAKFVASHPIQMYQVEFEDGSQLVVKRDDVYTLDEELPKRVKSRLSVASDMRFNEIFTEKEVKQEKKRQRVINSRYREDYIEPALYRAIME
L3MBTL1 block: blocks human L3MBTL1; AlphaScreen L3MBTL1–H3K9me1 peptide binding; Potency, µM (series often up to 57.1 µM), for inactives: at the highest dose activity, negative = inhibition, actives largely listed as inhibitors; 230,000 compounds, 0.66% hits; AID 485360; note: potency is the fitted concentration of half-maximal effect; % is set by controls: 0 for no effect and ±100 for the full control effect; nearly all actives have a fitted effect of over 60% in size
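AlphaScreen assay: L3MBTL1 (50 nM final) was preincubated 30 min at room temperature with biotinylated H3(1-15)K9me1 peptide (75 nM final), then 30 min with library compounds; streptavidin donor and nickel chelate acceptor beads (10 ug/mL final) added, 30 min dark.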
HP1b binding inh: HP1-beta chromodomain-methylated histone interaction inhibition. Potency, µM (titrated, usually from 114 µM), for inactives: at the top dose activity change, negative = inhibition, usual class: inhibitors. 390,000 compounds, 0.56% hits. AlphaScreen HP1-beta / biotin-H3K9me3 peptide binding; note: potency is the fitted concentration of half-maximal effect; nearly all actives have a fitted effect of over 70% in size
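AlphaScreen: HP1-beta (50 nM) preformed 30 min with biotin-H3(1-18)K9me3 peptide (50 nM) in PBS pH 7.4, 0.01% Tween-20. Compound added for 30 min at RT, then streptavidin donor/nickel chelate acceptor beads (10 ug/mL) for 30 min.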
G9a inh: inhibitors of human histone lysine methyltransferase G9a | G9a H3K9 monomethylation, AlphaScreen, 2 h | AID 504332 | Potency, µM (titrated, usually from 102 µM), without a hit: at the top dose activity, negative = inhibition, usual class: inhibitors | 350,000 compounds, 8.8% hits | Q96KQ7; note: potency is the fitted concentration of half-maximal effect; % is set by controls: 0 for no effect and ±100 for the full control effect; nearly all actives have a fitted effect of over 75% in size
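Methyltransferase reactions run at room temperature for 2 h (20 nM enzyme, 500 nM biotin-H3K9 peptide, 20 uM SAM) after a 15 min compound preincubation; product detected by AlphaScreen beads and anti-H3K9me1 antibody.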
An asterisk follows results filed as active; ? = inconclusive; . = no result given; [ ] = remark or other dose. Unless noted, calls come from the whole dose curve; as a rule, active = well fitted inhibition curve with a large enough effect; inconclusive = small, poorly fitted or top-dose-only effect; inactive = no such curve, though single readings can be large or run the other way.

SMILES	BAZ2B inh	PI5P4Ka inh	JMJD2A Tudor	L3MBTL1 block	HP1b binding inh	G9a inh
COc1ccc(-n2ncc3c2ncn2nc(-c4ccc(OC)c(OC)c4)nc32)cc1	5%	.	4%	.	27%	10%[59 µM]
Cc1ccccc1NC(=S)c1ccc2ccccc2n1	10µM*	2	-14%	.	37%	11µM*
CC(C)(C)OC(=O)N1CCC(c2c(C(=O)NCCN3CCOCC3)cnn2-c2ccccc2)CC1	10%[57.1 µM]	.	11%	.	24%	-3%[59 µM]
Cc1c(Cl)sn(-c2ccc(Cl)cc2)c1=O	40µM*	-73*	3.2µM*	-5%	?	0.71µM*
COc1ccc(NC(=O)CSCc2cc(=O)c3cc(Cl)ccc3[nH]2)cc1	7%	.	-10%	.	20%[57 µM]	13%[59 µM]
COc1cc(-c2nnc(NC(=O)CS(=O)(=O)c3ccc(C)cc3)o2)cc(OC)c1OC	45µM*	-6	25µM*	-7%	31%	10%
O=C(Nc1ccccc1C(=O)O)c1ccccc1	?	.	-29%	.	20%	50µM*
CCC(C)NC(=O)c1cc(-c2cccs2)nc2ccccc12 (centres undefined)	-1%	0	-9%	.	70%	21%
Brc1ccc(CSc2nccn2-c2ccccc2)cc1	40µM*	10	56µM*	?	?	45µM*
CCCN(N=Nc1cccc([N+](=O)[O-])c1)c1cccc([N+](=O)[O-])c1	?	.	?	.	-25%	32µM*
CCN(CC)C(=O)C1CCCN(Cc2cccc(Oc3ccccc3)c2)C1 (centres undefined)	-37%	0	22µM*	4%	0%	28µM*
COc1cccc(N2CCN(C(=O)Cn3ncc4c3-c3ccccc3OC4)CC2)c1	-22%	.	-17%	.	11%	2%[59 µM]
CCN(CC)Cc1cc(NC2=NS(=O)(=O)c3ccccc32)ccc1OC(=O)c1ccccc1	-7%	-5	-10%	4%	43%	79µM*
O=c1[nH]nc(Sc2ncnc3sccc23)n1CCc1ccccc1	-5%	-16	-20%	2%	66%	40µM*
CCOC(=O)c1cnc2c(OC)cccc2c1N1CCN(c2ccccc2OC)CC1	?	0	?	-9%	-24%	?
COc1ccc(CN2CCN(c3ccccc3OC)CC2)c(OC)c1	?	-1	20µM*	-3%[2.29 µM]	-33%	-9%[0.501 µM]
Cc1ccc(/C=N/c2sc3c(c2C#N)CCC3)o1	?	-21	45µM*	?	-69%	18µM*
Cc1cc(Br)ccc1NC(=O)CN1C(=S)NC(C)(C)CC1C (centres undefined)	-13%	-11	2%	24%	-18%	32µM*
COc1ccccc1C(=O)NCCC(=O)NC(C)c1ccc(-n2ccnc2)cc1 (centres undefined)	-14%	6	-16%	10%	35%	20µM*
O=C(CN(c1cc(C(F)(F)F)ccc1Cl)S(=O)(=O)c1ccccc1)NCCc1ccccc1	0%	.	8%	.	22%	?
C=CCn1c(=O)[nH]c2cc(C(=O)N3CCN(c4cccc(Cl)c4)CC3)ccc2c1=O	-14%	-53*	-34%	?	0%	8%[2.33 µM]
CCOc1ccccc1NC(=O)CCS(=O)(=O)c1ccc(OC)cc1	6%	-6	-1%	.	27%	-38%
CN(Cc1ccccc1)C(=O)[C@H](Cc1ccc2ccccc2c1)NC(=O)[C@@H]1C[C@@H](O)CN1C(=O)c1cn(C)c2ccccc12	.	.	.	.	.	7%[59 µM]
CCC(=O)Nc1nc(-c2ccc3c(c2)OCCO3)cs1	-6%	-9	-15%	3%	53%	-12%[59 µM]
